Common to all, as to experiment: DAPPL (digital affinity profiling via proximity ligation, sequencing); 10 mM Tris-HCl pH 7.5, 50 mM NaCl, 1 mM DTT, 4% glycerol, room temperature, 30 min; GST-TFs on glutathione beads, 16-mer random dsDNA library, 0.1% formaldehyde crosslink after washing; high values mean tight binding
In one experiment the target is T1, FEV (Homo sapiens, UniProt Q99581 1-238).
T1 sequence: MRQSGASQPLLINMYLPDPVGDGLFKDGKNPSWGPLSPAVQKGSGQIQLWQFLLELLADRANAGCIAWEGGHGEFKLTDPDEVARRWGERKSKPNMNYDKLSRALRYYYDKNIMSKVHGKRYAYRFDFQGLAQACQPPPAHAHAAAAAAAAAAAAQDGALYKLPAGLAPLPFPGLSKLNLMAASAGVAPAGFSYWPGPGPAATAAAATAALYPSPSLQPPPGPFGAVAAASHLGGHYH
The note with it: protein: recombinant; tags: N-terminal GST; dsDNA, one strand shown. An outline of the steps: (§1)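 Each value of binding signal is a hexamer's read frequency for a factor divided by the same hexamer's frequency in the tag-only sample. Barcoded, bead-captured GST fusions of human transcription factors made in yeast were pooled with that sample and incubated with 200 nmole of a random double-stranded 16-mer DNA library in Tris/NaCl/DTT/glycerol buffer at room temperature for 30 min. Washing, 0.1% formaldehyde crosslinking, proximity ligation, PCR and Illumina NextSeq500 sequencing followed.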

The next experiment deals with ETV5 (Homo sapiens, UniProt P41161 1-510). To be noted: protein: recombinant; tags: N-terminal GST; dsDNA, one strand shown. An outline of the steps: as §1
The target in the next experiment is HSF1 (Homo sapiens, UniProt Q00613 1-529). To be noted: protein: recombinant; tags: N-terminal GST; chain copies: 3; dsDNA, one strand shown. An outline of the steps:
as §1

The target in a further experiment is T2, SPIC (Homo sapiens, UniProt Q8N5J4 1-248).
T2 sequence: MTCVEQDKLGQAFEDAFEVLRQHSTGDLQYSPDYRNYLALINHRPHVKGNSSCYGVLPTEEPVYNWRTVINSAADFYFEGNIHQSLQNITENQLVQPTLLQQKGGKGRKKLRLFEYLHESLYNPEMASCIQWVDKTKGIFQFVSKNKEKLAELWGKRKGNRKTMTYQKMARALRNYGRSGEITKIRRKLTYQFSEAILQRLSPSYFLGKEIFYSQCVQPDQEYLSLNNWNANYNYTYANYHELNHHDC
The note with it: protein: recombinant; tags: N-terminal GST; dsDNA, one strand shown. An outline of the steps:
as §1

A further experiment addresses ELF4 (Homo sapiens, UniProt Q99607 1-663). The note with it: protein: recombinant; tags: N-terminal GST; dsDNA, one strand shown. An outline of the steps:
as §1

In the next experiment the target is T3, ELK4 (Homo sapiens, UniProt P28324-2 1-405).
T3 sequence: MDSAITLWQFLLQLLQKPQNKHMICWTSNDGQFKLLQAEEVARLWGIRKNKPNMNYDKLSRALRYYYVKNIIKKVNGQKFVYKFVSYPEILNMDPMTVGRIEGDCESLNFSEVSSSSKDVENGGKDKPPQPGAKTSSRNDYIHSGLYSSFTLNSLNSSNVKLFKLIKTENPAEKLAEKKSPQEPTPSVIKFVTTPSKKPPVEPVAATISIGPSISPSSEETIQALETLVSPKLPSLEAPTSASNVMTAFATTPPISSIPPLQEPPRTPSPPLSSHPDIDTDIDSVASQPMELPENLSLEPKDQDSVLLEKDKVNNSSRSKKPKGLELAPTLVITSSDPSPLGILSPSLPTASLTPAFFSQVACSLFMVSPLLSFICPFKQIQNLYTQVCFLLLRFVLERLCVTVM
To be noted: protein: recombinant; tags: N-terminal GST; dsDNA, one strand shown. An outline of the steps: as §1

The target in a further experiment is T4, ETV2 (Homo sapiens, UniProt O00321 1-342).
T4 sequence: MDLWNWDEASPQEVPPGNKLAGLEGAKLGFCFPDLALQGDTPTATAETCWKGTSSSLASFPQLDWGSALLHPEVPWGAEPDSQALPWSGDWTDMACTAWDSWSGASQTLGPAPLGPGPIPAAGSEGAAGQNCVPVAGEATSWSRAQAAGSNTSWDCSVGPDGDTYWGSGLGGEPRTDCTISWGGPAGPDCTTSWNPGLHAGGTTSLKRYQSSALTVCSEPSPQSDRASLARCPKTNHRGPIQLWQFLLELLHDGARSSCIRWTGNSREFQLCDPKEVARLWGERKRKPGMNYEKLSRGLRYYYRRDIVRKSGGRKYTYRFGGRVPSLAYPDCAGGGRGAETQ
The note with it: protein: recombinant; tags: N-terminal GST; dsDNA, one strand shown. An outline of the steps: as §1

The target in another experiment is T5, ELF3 (Homo sapiens, UniProt P78545 1-371).
T5 sequence: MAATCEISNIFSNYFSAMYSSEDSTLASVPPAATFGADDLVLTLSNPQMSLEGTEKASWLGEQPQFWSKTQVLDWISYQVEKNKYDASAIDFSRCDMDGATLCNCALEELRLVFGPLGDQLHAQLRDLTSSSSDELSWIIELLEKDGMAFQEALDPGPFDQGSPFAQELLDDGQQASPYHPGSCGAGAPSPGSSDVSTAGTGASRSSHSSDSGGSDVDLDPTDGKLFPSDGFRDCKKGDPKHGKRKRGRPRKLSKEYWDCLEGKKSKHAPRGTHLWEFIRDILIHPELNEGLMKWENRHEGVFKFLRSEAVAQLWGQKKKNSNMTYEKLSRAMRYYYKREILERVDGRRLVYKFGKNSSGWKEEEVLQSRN
To be noted: protein: recombinant; tags: N-terminal GST; dsDNA, one strand shown. An outline of the steps:
as §1

The target in another experiment is CRX (Homo sapiens, UniProt O43186 1-299). The note with it: protein: recombinant; tags: N-terminal GST; dsDNA, one strand shown. An outline of the steps:
as §1

Another experiment deals with ETV1 (Homo sapiens, UniProt P50549 1-477). To be noted: protein: recombinant; tags: N-terminal GST; dsDNA, one strand shown. An outline of the steps:
as §1

The next experiment deals with T6, ERF (Homo sapiens, UniProt P50548 1-548).
T6 sequence: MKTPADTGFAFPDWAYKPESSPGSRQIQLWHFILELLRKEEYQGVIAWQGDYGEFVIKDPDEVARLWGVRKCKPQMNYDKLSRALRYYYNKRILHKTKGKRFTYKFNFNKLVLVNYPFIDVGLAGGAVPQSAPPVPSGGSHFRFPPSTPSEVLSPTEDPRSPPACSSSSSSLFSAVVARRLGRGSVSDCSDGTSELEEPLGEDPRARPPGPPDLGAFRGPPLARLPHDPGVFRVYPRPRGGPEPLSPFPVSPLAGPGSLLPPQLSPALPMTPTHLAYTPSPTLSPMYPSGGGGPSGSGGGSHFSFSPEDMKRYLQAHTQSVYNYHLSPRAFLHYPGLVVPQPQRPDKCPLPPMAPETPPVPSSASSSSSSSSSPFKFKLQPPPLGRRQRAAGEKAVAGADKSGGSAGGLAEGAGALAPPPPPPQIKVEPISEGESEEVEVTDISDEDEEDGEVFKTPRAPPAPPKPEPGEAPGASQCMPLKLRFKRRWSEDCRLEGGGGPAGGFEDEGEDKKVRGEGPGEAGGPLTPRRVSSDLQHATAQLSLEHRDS
To be noted: protein: recombinant; tags: N-terminal GST; dsDNA, one strand shown. An outline of the steps: as §1

Another experiment deals with T7, ETV3L (Homo sapiens, UniProt Q6ZN32 1-361).
T7 sequence: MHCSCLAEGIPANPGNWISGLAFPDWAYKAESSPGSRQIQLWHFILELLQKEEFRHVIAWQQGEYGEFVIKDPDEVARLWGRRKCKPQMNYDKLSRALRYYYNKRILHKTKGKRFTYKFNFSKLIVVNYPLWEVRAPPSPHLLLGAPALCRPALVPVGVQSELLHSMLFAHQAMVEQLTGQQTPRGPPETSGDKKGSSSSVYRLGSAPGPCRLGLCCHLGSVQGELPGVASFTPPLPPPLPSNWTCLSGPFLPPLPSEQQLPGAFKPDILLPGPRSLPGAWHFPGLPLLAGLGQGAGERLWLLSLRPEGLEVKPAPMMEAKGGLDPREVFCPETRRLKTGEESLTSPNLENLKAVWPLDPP
The note with it: protein: recombinant; tags: N-terminal GST; dsDNA, one strand shown. An outline of the steps:
as §1

The next experiment has as its target T8, ETS2 (Homo sapiens, UniProt P15036 1-469).
T8 sequence: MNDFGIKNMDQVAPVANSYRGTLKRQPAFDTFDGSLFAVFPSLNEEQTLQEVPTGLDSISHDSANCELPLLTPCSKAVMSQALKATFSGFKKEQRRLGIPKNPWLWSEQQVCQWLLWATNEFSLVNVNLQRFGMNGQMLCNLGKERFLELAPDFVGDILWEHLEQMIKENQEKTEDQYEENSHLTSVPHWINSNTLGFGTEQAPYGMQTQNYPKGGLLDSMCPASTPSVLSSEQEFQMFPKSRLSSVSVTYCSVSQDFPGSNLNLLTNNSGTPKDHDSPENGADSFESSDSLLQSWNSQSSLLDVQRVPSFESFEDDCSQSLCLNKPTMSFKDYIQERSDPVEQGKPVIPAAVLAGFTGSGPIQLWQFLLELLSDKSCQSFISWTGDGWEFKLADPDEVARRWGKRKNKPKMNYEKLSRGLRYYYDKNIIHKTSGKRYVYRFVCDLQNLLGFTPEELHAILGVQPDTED
To be noted: protein: recombinant; tags: N-terminal GST; dsDNA, one strand shown. An outline of the steps: as §1

A further experiment has as its target T9, SPDEF (Homo sapiens, UniProt O95238 1-335).
T9 sequence: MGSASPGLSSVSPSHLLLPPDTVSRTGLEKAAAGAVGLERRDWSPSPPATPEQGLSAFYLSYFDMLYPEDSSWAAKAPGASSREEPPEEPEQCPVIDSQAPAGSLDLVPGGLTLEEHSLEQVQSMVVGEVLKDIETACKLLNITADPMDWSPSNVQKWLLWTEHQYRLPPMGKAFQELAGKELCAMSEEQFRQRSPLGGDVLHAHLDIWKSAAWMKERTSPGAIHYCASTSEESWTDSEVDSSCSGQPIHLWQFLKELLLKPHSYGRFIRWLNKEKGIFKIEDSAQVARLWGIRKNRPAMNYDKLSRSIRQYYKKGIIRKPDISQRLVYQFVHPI
To be noted: protein: recombinant; tags: N-terminal GST; dsDNA, one strand shown. An outline of the steps: as §1

For the next experiment, the target named is T10, ETV7 (Homo sapiens, UniProt Q9Y603 1-341).
T10 sequence: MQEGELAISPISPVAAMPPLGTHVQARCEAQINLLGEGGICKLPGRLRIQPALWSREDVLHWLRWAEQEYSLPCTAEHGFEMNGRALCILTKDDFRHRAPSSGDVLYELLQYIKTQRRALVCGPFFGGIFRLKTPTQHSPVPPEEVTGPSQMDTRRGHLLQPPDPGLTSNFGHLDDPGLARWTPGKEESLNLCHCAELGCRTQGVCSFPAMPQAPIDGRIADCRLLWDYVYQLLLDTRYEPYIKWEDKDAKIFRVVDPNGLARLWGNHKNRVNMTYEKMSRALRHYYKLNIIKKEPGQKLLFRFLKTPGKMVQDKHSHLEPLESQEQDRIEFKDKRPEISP
To be noted: protein: recombinant; tags: N-terminal GST; dsDNA, one strand shown. An outline of the steps:
as §1

The target of a further experiment is T11, ELF5 (Homo sapiens, UniProt Q9UKW6-2 1-255).
T11 sequence: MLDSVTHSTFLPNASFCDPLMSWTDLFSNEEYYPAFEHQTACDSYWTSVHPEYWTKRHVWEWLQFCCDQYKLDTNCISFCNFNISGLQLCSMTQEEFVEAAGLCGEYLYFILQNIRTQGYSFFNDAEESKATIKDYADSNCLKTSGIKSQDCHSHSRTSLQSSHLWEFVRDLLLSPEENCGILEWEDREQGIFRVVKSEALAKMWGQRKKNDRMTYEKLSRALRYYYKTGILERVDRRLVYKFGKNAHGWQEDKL
The note with it: protein: recombinant; tags: N-terminal GST; dsDNA, one strand shown. An outline of the steps: as §1

A further experiment has as its target T12, ETV3 (Homo sapiens, UniProt P41162-2 1-143).
T12 sequence: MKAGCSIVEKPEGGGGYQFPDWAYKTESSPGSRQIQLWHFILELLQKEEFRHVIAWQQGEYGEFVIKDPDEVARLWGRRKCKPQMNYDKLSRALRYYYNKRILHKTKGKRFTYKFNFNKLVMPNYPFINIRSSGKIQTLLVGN
The note with it: protein: recombinant; tags: N-terminal GST; dsDNA, one strand shown. An outline of the steps:
as §1

In the next experiment the target is ETV6 (Homo sapiens, UniProt P41212 1-452). The note with it: protein: recombinant; tags: N-terminal GST; dsDNA, one strand shown. An outline of the steps:
as §1

Sequence of ETV6 (P41212 whole entry): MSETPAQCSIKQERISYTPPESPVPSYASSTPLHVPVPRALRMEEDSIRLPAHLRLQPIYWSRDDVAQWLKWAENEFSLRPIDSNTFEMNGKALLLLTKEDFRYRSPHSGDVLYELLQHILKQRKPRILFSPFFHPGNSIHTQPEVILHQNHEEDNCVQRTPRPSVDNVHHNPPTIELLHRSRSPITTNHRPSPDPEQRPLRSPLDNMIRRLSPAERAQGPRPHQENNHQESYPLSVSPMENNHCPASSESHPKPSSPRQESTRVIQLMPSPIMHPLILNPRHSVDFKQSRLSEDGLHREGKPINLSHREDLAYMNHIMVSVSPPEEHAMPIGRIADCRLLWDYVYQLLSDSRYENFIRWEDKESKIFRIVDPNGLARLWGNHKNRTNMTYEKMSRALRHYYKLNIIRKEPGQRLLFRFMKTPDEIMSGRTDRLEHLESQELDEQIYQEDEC
Sequence of CRX (O43186 whole entry): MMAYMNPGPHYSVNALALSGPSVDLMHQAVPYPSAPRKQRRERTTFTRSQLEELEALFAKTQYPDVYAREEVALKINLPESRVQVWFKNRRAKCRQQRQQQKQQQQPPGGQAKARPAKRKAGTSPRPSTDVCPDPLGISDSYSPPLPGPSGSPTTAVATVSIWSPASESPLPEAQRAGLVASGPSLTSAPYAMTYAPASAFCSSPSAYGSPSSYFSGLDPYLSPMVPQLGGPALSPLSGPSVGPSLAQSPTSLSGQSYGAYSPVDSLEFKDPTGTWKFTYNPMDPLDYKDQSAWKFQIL
Sequence of ETV5 (P41161 whole entry): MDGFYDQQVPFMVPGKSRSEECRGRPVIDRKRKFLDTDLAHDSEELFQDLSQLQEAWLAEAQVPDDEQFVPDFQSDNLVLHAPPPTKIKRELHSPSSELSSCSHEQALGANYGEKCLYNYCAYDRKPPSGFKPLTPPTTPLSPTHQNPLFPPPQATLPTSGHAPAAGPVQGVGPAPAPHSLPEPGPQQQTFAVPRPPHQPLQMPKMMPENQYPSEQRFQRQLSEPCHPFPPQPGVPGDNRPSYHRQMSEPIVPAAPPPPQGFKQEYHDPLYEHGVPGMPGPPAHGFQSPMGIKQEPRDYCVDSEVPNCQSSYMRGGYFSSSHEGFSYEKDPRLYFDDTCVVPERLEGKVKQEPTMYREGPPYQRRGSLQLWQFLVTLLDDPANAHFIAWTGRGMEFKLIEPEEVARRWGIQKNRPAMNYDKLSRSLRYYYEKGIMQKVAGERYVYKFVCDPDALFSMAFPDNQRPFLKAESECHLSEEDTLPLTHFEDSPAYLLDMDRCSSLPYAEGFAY
Sequence of ELF4 (Q99607 whole entry): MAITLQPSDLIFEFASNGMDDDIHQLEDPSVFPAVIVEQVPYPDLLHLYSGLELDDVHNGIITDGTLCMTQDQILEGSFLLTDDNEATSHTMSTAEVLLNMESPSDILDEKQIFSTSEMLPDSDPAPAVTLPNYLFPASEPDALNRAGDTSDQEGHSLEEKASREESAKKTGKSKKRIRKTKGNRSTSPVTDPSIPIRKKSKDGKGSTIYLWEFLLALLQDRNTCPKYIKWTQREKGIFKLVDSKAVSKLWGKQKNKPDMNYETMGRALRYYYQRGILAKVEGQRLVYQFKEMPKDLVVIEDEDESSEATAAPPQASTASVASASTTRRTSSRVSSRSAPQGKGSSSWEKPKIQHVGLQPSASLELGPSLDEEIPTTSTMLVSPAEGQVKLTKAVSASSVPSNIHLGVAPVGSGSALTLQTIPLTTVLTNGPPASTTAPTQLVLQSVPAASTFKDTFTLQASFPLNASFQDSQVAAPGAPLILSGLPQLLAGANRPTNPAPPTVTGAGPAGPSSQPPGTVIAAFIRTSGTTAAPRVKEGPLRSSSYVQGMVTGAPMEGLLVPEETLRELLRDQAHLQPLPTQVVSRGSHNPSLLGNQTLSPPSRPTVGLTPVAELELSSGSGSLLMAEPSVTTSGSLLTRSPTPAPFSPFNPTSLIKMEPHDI
Sequence of ETV1 (P50549 whole entry): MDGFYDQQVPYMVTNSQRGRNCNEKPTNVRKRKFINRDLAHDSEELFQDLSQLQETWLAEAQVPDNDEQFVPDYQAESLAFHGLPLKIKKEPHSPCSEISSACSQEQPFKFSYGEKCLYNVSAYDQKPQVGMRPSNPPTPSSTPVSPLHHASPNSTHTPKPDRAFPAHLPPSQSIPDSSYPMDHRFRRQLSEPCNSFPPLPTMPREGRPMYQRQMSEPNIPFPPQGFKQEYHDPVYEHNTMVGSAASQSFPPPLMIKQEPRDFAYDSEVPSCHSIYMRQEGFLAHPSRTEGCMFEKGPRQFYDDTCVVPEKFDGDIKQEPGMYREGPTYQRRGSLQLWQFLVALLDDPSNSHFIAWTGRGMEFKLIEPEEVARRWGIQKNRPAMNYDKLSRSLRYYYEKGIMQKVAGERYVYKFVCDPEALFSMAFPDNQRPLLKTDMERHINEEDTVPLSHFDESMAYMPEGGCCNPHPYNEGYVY
Sequence of HSF1 (Q00613 whole entry): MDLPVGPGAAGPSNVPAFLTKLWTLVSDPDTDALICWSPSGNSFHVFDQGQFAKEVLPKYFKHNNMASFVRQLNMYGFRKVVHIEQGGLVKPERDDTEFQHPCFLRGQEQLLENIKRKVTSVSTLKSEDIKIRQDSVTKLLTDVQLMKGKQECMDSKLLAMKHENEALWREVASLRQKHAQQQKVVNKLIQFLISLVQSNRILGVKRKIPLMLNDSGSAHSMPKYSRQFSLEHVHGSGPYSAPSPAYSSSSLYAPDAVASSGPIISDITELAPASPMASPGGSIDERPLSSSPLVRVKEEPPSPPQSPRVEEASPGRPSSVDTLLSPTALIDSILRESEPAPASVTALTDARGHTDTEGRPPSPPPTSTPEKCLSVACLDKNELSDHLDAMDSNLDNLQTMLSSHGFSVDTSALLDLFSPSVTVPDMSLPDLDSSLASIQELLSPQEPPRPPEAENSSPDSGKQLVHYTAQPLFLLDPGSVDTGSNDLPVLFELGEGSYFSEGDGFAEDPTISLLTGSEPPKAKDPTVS

Regarding CTCCGG, the binding signal is 2 fold enrichment (6-mer frequency, TF over GST control) in the experiment with FEV; 1.58 fold enrichment (6-mer frequency, TF over GST control) with ETV5; 1.18 fold enrichment (6-mer frequency, TF over GST control) with HSF1; 1.92 fold enrichment (6-mer frequency, TF over GST control) with SPIC; 1.56 fold enrichment (6-mer frequency, TF over GST control) with ELF4; 1.58 fold enrichment (6-mer frequency, TF over GST control) with ELK4. The binding signal in the experiment with ETV2 was 1.48 fold enrichment (6-mer frequency, TF over GST control); in the experiment with ELF3, 1.39 fold enrichment (6-mer frequency, TF over GST control); in the experiment with CRX, 1.02 fold enrichment (6-mer frequency, TF over GST control); in the experiment with ETV1 it was 1.64 fold enrichment (6-mer frequency, TF over GST control); with ERF, 1.56 fold enrichment (6-mer frequency, TF over GST control); with ETV3L it was 1.61 fold enrichment (6-mer frequency, TF over GST control). Moreover, the binding signal was 1.6 fold enrichment (6-mer frequency, TF over GST control) in the experiment with ETS2; 1.89 fold enrichment (6-mer frequency, TF over GST control) in the experiment with SPDEF; 1.32 fold enrichment (6-mer frequency, TF over GST control) in the experiment with ETV7; 1.58 fold enrichment (6-mer frequency, TF over GST control) with ELF5; 1.62 fold enrichment (6-mer frequency, TF over GST control) in the experiment with ETV3; 1.56 fold enrichment (6-mer frequency, TF over GST control) with ETV6.

Values taken from paper PMC7862700, “An all-to-all approach to the identification of sequence-specific readers for epigenetic DNA modifications on cytosine”.
